Where “and” joins values, the source holds several entries; their conditions need not be identical. Identical values can stand only once. Calls of active or inactive are those of the source.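 The calls were made as follows, unless noted: active = inhibition at or above 50% relative to wild type and mutant plate controls; inactive = inhibition below 50%.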

Test [1] is described as follows: inhibitors of TNFa-induced NFkB p65 translocation, primary screen, imaging, HUVEC, MLSMR starter and 10KST1 sets (AID 438;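 active = inhibition above 20% together with a positive visual image hit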;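 also: compound added about 3h40 before a 20 min TNFalpha stimulation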;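 as to inhibition: signal is the nuclear over cytoplasmic p65 intensity ratio per well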). The note with it: HUVEC TNFa-induced p65 nuclear translocation; cell count: measured here: nuclei count (cytotoxicity indicator), at 2.08 µM; inhibition: at 2 µM, stronger effect = higher value, 0% TNFa-plus-vehicle, 100% no-TNFa wells.
Test [2] in a line: reduction of polyQ htt aggregates in cells – imaging, exon1htt(103Q)mCFP cells, high-content imaging, primary screen (AID 483;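 active = visual image review flags a hit and inhibition of aggregation exceeds 20%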;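 also: compound exposure lasted 3 days before fixation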;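 as to nuclei count: percent of the per-plate median nuclei count of sample wells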). The note with it: exon1htt(103Q)mCFP cell line, aggregate imaging, at 2 µM; inhibition of aggregation: stronger effect = higher value; nuclei count: measured here: cell count, toxicity.
Test [3] is described as follows: endothelial E-selectin expression blockers – imaging, HUVEC, immunofluorescence, MLSMR starter and 10KST1 sets, primary screen (AID 487;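 active = visually confirmed hit in the image check and inhibition above 20%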;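 as to inhibition: signal is fraction of cell area covered by stained E-selectin grains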;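 as to nuclei count: 100% = median nuclei count of all wells on the same plate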). The conditions noted are these: HUVEC TNFalpha-induced E-selectin immunofluorescence imaging, at 2 µM; inhibition: stronger effect = higher value; nuclei count: measured here: cell number, toxicity.
A short description of test [4]: Primary imaging screen for DUSP6 inhibitors that restore phospho-Erk in transfected HeLa cells, chemical complementation (AID 609;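 active = compounds giving at least 50% inhibition in the cell-based MKP-3 phosphatase rescue imaging test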;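 as to inhibition: phospho-Erk level distribution per well compared with pooled transfected vehicle control wells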). The note with it: HeLa MKP-3 transfected, phospho-Erk imaging KS statistic, at 10 µM, cells stimulated with TPA for 15 min.
In test [5] the target is Dual specificity protein phosphatase 6 (Homo sapiens) (UniProt Q16828). The description is as above. The conditions noted are these: HeLa MKP-3 transfected, phospho-Erk imaging KS statistic; at 10 µM; stronger effect = higher value; cells stimulated with TPA for 15 min.
Test [6] deals with Voltage-gated potassium channel subunit beta-2 (Rattus norvegicus) (UniProt P62483). The test is described as follows: inhibitors of rat Kvbeta2 reductase activity – biochemical, NADPH fluorescence, primary screen (AID 622;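 active = fluorescence slope higher than the sample average by over 3 SD, cut at about -0.22 in these data, passing the limit was not always enough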;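 also: slope of raw intensity against log time taken from 70 to 1610 s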). The note with it: recombinant KvBeta, 4-cyanobenzaldehyde reduction, at 10 µM, stronger effect = higher value.
Test [7] has the same target. The test is described as follows: enhancers of rat Kvbeta2 NADPH turnover – biochemical, NADPH fluorescence, primary screen (AID 623;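 active = NADPH fluorescence slope more negative than the mean of all samples by about 3 SD, 99.7% confidence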;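 also: fluorescence intensity change per second fitted from 20 to 320 s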). The note with it: Recombinant KvBeta, NADPH fluorescence decrease slope, 10 min; at 10 µM; stronger effect = lower value.
The target in test [8] is Alpha-2C adrenergic receptor (Homo sapiens) (UniProt P18825). The test is described as follows: compounds altering alpha2C-coupled GIRK flux – cell-based, HEK293 alpha2C/GIRK1/2, thallium flux, primary screen (AID 624;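 active = fluorescence slope after compound addition differing from the mean of all screened samples at 99.7% confidence, in either direction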;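 also: slope of fluorescence ratio to pre-addition baseline per second over 15 to 24 s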). The conditions noted are these: thallium flux BTC fluorescence, at 10 µM, actives lie on both sides.
The nature of test [9]: inhibitors of larval lipid processing in zebrafish, primary screen, whole organism, PED6 fluorescence, gall bladder and intestine (AID 686;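 active = a full or partial loss of lipid-probe fluorescence in the fish gall bladder, intestine or both, judged by eye; inactive = no fluorescence loss, or compound toxic to the fish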;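 also: larvae 5 to 7 days old with five fish per well; signal comes from phospholipase A2 cleavage of quenched PED6 carried via bile; overnight exposure to compound and PED6 before scoring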). The note with it: Zebrafish larvae PED6 lipid processing, fluorescence scoring; screened at 20 µM (by protocol).
Test [10] in a line: loss of swimming-algae plug formation – whole organism, Chlamydomonas reinhardtii, WT vs cilia-less mutant, absorbance, 96-well, primary screen (AID 463189).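 Also: 0% = wild type cc124 cells in DMSO and 100% = ciliumless bld1 mutant cells.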 The note with it: Chlamydomonas reinhardtii gravitaxis, OD600 absorbance, 2 days; at 10 µM; stronger effect = higher value.
The nature of test [11]: blockers of RIG-like receptor reporter activation – cell-based, Sendai virus stimulus, luciferase, 10K MLSCN set, TLR/RLR signaling modifier project, primary screen (AID 602276;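 active = inhibition at or above 50% at 10 µM; inactive = inhibition below 50%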;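 also: firefly luciferase from ISG56 promoter only with Renilla not read in this screen; 0% = Sendai virus plus DMSO and 100% = medium plus DMSO without virus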). The conditions noted are these: HEK293 RL24 IRF3 luciferase reporter, at 10 µM, stronger effect = higher value. On the technique in general: Reporter assays use an easily measured gene product as a stand-in for the process of interest.

Test [12] in a line: TLR3 IRF3 reporter activation blockers – cell-based, poly I:C stimulus, luciferase, 10K MLSCN set, primary screen (AID 602277;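 active = inhibition of the reporter signal at or above 50%; inactive = inhibition below 50%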). The conditions noted are these: HEK293-TLR3 RL24 IRF3 luciferase reporter, at 10 µM, stronger effect = higher value.
The mark [13] stands for this setting: measured here: cell density z-score.
Setting [14] is: measured here: nuclear c-Myc green intensity z-score.
The mark [15] stands for this setting: measured here: nuclear pErk red intensity z-score, stronger effect = higher value.

Voltage-gated potassium channel subunit beta-2 (Rattus norvegicus), sequence (P62483 whole entry, looked up): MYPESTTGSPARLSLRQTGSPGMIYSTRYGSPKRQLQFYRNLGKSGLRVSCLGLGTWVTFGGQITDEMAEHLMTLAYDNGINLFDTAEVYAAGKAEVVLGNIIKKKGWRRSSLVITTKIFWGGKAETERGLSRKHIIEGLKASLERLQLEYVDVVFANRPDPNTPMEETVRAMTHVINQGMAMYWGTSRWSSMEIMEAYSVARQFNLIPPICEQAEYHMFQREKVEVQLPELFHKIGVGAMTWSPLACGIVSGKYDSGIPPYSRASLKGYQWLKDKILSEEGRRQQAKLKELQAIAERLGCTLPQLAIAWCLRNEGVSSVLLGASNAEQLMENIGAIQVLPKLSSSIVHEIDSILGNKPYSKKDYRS
Dual specificity protein phosphatase 6 (Homo sapiens), sequence (Q16828 whole entry, looked up): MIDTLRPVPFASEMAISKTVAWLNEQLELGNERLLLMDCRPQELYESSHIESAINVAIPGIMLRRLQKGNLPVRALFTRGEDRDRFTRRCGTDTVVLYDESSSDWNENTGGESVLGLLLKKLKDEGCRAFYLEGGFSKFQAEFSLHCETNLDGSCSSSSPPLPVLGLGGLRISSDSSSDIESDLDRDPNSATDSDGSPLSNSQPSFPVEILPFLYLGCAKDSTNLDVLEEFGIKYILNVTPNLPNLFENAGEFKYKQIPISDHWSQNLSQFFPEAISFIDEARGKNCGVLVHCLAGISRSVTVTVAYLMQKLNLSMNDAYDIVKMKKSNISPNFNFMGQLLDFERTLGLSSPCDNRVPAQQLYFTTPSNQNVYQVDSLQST
Alpha-2C adrenergic receptor (Homo sapiens), sequence (P18825 whole entry, looked up): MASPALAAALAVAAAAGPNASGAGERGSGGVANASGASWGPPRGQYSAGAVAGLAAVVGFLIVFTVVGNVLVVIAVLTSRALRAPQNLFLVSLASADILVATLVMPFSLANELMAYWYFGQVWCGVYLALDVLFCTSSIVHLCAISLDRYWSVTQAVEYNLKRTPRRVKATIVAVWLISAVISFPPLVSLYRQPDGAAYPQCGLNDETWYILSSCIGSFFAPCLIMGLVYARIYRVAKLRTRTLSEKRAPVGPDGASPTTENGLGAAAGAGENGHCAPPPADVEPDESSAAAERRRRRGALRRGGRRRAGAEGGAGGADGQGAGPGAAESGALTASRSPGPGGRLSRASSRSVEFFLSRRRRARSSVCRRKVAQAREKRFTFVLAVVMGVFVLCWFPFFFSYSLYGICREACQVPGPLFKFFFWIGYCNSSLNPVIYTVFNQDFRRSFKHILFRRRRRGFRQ

One may read the inhibition as the change of the read-out against control, counted positive when it falls. As to `COc1cccc(-c2nnc3sc(C4CCCCC4)nn23)c1`, the cell count in [1] worked out at 569. The inhibition was -0.9% (inactive) in [1]; -37.4% (inactive) in [3]; -13.3% (inactive) in test [5]; 112% (active) in [10]; 28.7% (inactive) in test [11]; 10.1% (inactive) in test [12]. Also, the inhibition of aggregation in test [2] was 42.2% (active). The nuclei count in [2] came to 66.9%; in [3], 130%. Also, the figures for the z-score in test [4] (setting [13]), in test [4] (setting [14]) and in [4] (setting [15]) were 0.451, 0.807 and -1.36, respectively. In [6], the fluorescence slope is -0.418 (inactive). Besides, the NADPH fluorescence slope in test [7] is -0.000116 (inactive). In test [8], the slope is 0.00489 (inactive). Besides, the molecule was classed as inactive in [9].
Regarding `CCC(NC(C)C)C(O)c1ccc(O)c(O)c1` (stereo not given), the cell count in test [1] worked out at 661. Besides, the inhibition in test [1] is -7.3% (inactive); in test [3] it was -51.9% (inactive); in test [5], 7.39% (inactive); in test [10] it was 14.5% (inactive) and 0.657% (inactive); in [11] it was 13.9% (inactive); in test [12], 39.3% (inactive). Besides, the inhibition of aggregation in [2] is 1% (inactive). Besides, the nuclei count in test [2] was found to be 109%; in test [3], 117%. In addition, the values for the z-score in test [4] (setting [13]), in test [4] (setting [14]) and in test [4] (setting [15]) were -1.1, -0.395 and 0.461, respectively. Further, in test [6], the fluorescence slope is -0.492 (inactive). Also, the NADPH fluorescence slope in test [7] was -5.8e-05 (inactive). Moreover, the slope in test [8] was 0.00513 (inactive). For the same molecule, the molecule was classed as inactive in [9].
On to `CCCCC(=O)O[C@]1(C(=O)CO)CC[C@H]2[C@@H]3CCC4=CC(=O)CC[C@]4(C)[C@H]3[C@@H](O)C[C@@]21C`, for which the cell count in test [1] is 559. The inhibition was -9.3% (inactive) in test [1]; -73.8% (inactive) in [3]; -0.493% (inactive) in [5]; 15.5% (inactive) in [10]; -1.27% (inactive) in test [11]; 57.4% (active) in test [12]. Besides, the inhibition of aggregation in test [2] was -2.8% (inactive). In addition, the nuclei count in test [2] worked out at 44.6%; in test [3], 120%. The z-score in test [4] (setting [13]) is -0.284; in test [4] (setting [14]), -0.0177; in test [4] (setting [15]), 0.0777. Also, the fluorescence slope in [6] is -0.554 (inactive). Further, the NADPH fluorescence slope in test [7] is -4.6e-05 (inactive). Besides, the slope in test [8] is 0.00469 (inactive). The call in test [9] was inactive.
Consider `Cc1nn(C)cc1/C=N/O`, for which the cell count in [1] was 677. Moreover, the inhibition in [1] was -4.1% (inactive); in test [3], -8.8% (inactive); in test [5], -1.12% (inactive); in test [10], 7.83% (inactive); in [11], 15.8% (inactive); in [12] it was 19% (inactive). For the same molecule, the inhibition of aggregation in test [2] was -2.1% (inactive). Besides, the values for the nuclei count in [2] and in test [3] were 83.6% and 140%, respectively. The values for the z-score in [4] (setting [13]), in test [4] (setting [14]) and in [4] (setting [15]) were 0.232, -1.13 and -0.23, respectively. Besides, the fluorescence slope in test [6] was -0.494 (inactive). Also, the NADPH fluorescence slope in test [7] is -0.000175 (inactive). Besides, the slope in test [8] was 0.00422 (inactive). Moreover, the molecule was called inactive in [9].
For the molecule `CC(=O)OCC(=O)[C@H]1CC[C@H]2[C@@H]3CCC4=CC(=O)CC[C@]4(C)[C@H]3CC[C@]12C`, the cell count in test [1] came to 599. Besides, the inhibition in test [1] was -7.8% (inactive); in [3] it was -142% (inactive); in test [5], 11.3% (inactive); in test [10] it was 6.25% (inactive); in test [11] it was -2.65% (inactive); in test [12] it was 25.6% (inactive). Also, in test [2], the inhibition of aggregation is -27.4% (inactive). For the same molecule, the nuclei count is 83.1% in [2] and 132% in test [3]. Moreover, the z-score is -1.17 in test [4] (setting [13]), 0.0337 in test [4] (setting [14]) and 1.04 in test [4] (setting [15]). In [6], the fluorescence slope is -0.472 (inactive). Also, in test [7], the NADPH fluorescence slope was -1.7e-05 (inactive). For the same molecule, in test [8], the slope is 0.00411 (inactive). In addition, the molecule was called inactive in test [9].

For the origin of these results see PubChem BioAssay.
